The record followed here is PubChem BioAssay AID2061322 (National Center for Advancing Translational Sciences (NCATS), 2025).

SMILES strings stand for the structures. Results filed as inconclusive are left out. Calls of active or inactive are those of the source. The call rests on the fitted dose curve; in most records, active means well fitted inhibition curve with a large enough effect; inconclusive means small, poorly fitted or top-dose-only effect; inactive means flat fitted curve, though single readings scatter.

The assay can be described thus: Identification of antibody-drug conjugate (ADC) payloads which are substrates of ATP-binding cassette drug efflux transporters: ABCG2-HEK293-R5 cell line with Ko143. Particulars: ABCG2-HEK293-R5 with Ko143, CellTiter-Glo viability, 48 h. From the text: Antibody-drug conjugates (ADCs) feature an antibody recognizing a specific protein joined to a potent toxic payload. Numerous antibody-drug conjugates have received FDA approval; however, clinical resistance arises. Resistance mechanisms include decreased expression or mutation of the antibody target, impaired payload release, or increased expression of ATP-binding cassette (ABC) efflux transporters associated with multidrug resistance. We therefore sought to characterize the interaction of ABC multidrug transporters with ADC payloads. We performed a high-throughput screen with 27 common ADC payloads using cells lines expressing ABC transporters P-glycoprotein (P-gp, encoded by ABCB1) or ABCG2 (encoded by ABCG2). Confirmatory assays were also performed using cells transfected to express P-gp, ABCG2, or MRP1 (encoded by ABCC1). Several commonly used ADC payloads were substrates of P-gp, including calicheamicin gamma1, monomethyl auristatin E, DM1, and DM4. All the pyrrolobenzodiazepines tested - SJG136, SGD-1882, SG2057, and SG3199 - were substrates of P-gp, ABCG2, and MRP1. […] These findings highlight the risk of transporter-mediated resistance with certain ADC payloads and underscore the importance of selecting payloads that evade ABC transporter recognition in future ADC development.
HEK-293 cells were transfected with empty vector (pcDNA) or vector containing the human ABCB1 (MDR-19), ABCG2 (R-5), or ABCC1 gene (MRP1) and were maintained in EMEM with 2 mg/mL G418 added to maintain transporter expression. The HeLa derivative KB-3-1 and the P-gp overexpressing KB-8-5-11 subline were maintained in DMEM; KB-8-5-11 additionally received 100 ng/mL colchicine. H460 parental cells were obtained from the Division of Cancer Treatment and Diagnosis Tumor Repository, National Cancer Institute at Frederick, MD and were cultured in RPMI. The ABCG2 expressing subline H460 MX20 was generated by selecting H460 cells in 20 nM mitoxantrone. Media in all cases was supplemented with 10% FBS and 1% penicillin-streptomycin. We explored 27 common ADC payloads, in two orthogonal, paired cell line sets-a drug selected and transfected set for each transporter--to identify substrates of the ABC transporters P-gp and ABCG2. Compounds were sourced from Levena Biopharma (San Diego, CA), Selleck Chem (Houston, TX), ChemieTek (Indianapolis, IN), or Microsource Discovery Systems (Gaylordsville, CT). Screening was performed as previously described. Briefly, cells were plated at a density of 500 cells/well in 1536 well plates with compounds added using a 1536-head pin tool (Kalypsys, San Diego CA). Cells were incubated with cytotoxic drugs and processed with CellTiter Glo reagent (Promega, Madison, WI) to determine viability after 48 hours. P-gp substrates were identified by comparing compound activity between paired sets of low-expressing (sensitive) and over-expressing (resistant) cell lines.
In general terms: In ATP-based viability assays light output follows the ATP content of the culture.
In the case of `COC(=O)c1cc2c3c(cc(O)c2[nH]1)N(C(=O)c1cc2cc(OC)c(OC)c(OC)c2[nH]1)CC3CCl` (stereo not given), the Potency is 4.2 nM (active).
Consider `CN(C)CCOc1ccc2[nH]c(C(=O)N3C[C@@H](CCl)c4c3cc(O)c3ccccc43)cc2c1`, for which the Potency is 1.9 nM (active).
The result for `CC(C)(C)OC(=O)Nc1ccc2[nH]c(C(=O)N3C[C@@H](CCl)c4c3cc(O)c3ccccc43)cc2c1` reads 30 nM (active).
As for `CCN[C@H]1CO[C@@H](O[C@H]2[C@H](O[C@H]3C#C/C=C\C#C[C@]4(O)CC(=O)C(NC(=O)OC)=C3/C4=C\CSSSC)O[C@H](C)[C@@H](NO[C@H]3C[C@H](O)[C@H](SC(=O)c4c(C)c(I)c(O[C@@H]5O[C@@H](C)[C@H](O)[C@@H](OC)[C@H]5O)c(OC)c4OC)[C@@H](C)O3)[C@@H]2O)C[C@@H]1OC`, the figure is 3 nM (active).
Regarding `CCN(C(C)=O)[C@H]1CO[C@@H](O[C@H]2[C@H](O[C@H]3C#C/C=C\C#C[C@]4(O)CC(=O)C(NC(=O)OC)=C3/C4=C\CSSSC)O[C@H](C)[C@@H](NO[C@H]3C[C@H](O)[C@H](SC(=O)c4c(C)c(I)c(O[C@@H]5O[C@@H](C)[C@H](O)[C@@H](OC)[C@H]5O)c(OC)c4OC)[C@@H](C)O3)[C@@H]2O)C[C@@H]1OC`, the Potency was 33.6 nM (active).
